Results taken from PubChem BioAssay (NCATS).
Several values for one entry are separate records, joined by “and”; a condition that tells them apart may be missing. Equal entries are not always repeated. Results filed as inconclusive are left out. Activity calls are given as the source filed them. The call rests on the fitted dose curve; in most records, active means well fitted cell-killing curve with a large enough effect; inconclusive means small, poorly fitted or top-dose-only effect; inactive means flat fitted curve, though single readings scatter.

assay: Cell Viability - N2a (AID 540); settings: N2a mouse neuroblastoma cell viability; activity change, negative = cytotoxicity: at 92.2 µM (top of the series);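 further: plate controls were DMSO alone for no effect and tamoxifen control for full effect; nearly all actives have a fitted effect of over 45% in size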
Source text: NIH Chemical Genomics Center [NCGC]
NIH Molecular Libraries Screening Centers Network [MLSCN]
National Institutes of Environmental Health Sciences [NIEHS]
National Toxicology Program [NTP]
We have developed a 1536-well cell-based assay for quantitative high throughput screening (qHTS) against a number of cell lines to determine in vitro cytotoxicity of small molecules. This particular assay uses the N2a cell line which is derived from mouse neuroblastoma.
NCGC Assay Protocol Summary:
The CellTiter-Glo luminescent cell viability assay (Promega) is a homogeneous method to measure the number of viable cells in culture. The end point readout of this assay is based on quantitation of intracellular ATP, an indicator of metabolic activity, using the luciferase reaction. Luciferase catalyzes the oxidation of beetle Luciferin to oxyluciferin and light in the presence of ATP. The luminescent signal is proportional to amount of ATP present.
Using the CellTiter-Glo luminescent cell viability assay, the amount of cellular ATP was measured in the N2a cell line with complete culture medium following compound treatment for 40 hours. The assay was performed in opaque white Kalypsys 1536-well plates. In the screen, tamoxifen and doxorubicin were used as positive controls. Library compounds were measured for their ability to cause acute toxicity in the cell line, as reflected by a decrease in intracellular ATP levels, in a concentration-dependent manner. […] AC50 values were determined from concentration-response data modeled with the standard Hill equation.
qHTS protocol for CellTiter Glo N2a cellular assay
[Step] [Parameter] [Value] [Description]
1. Reagent; 5 uL; 1500 N2a cells/well
2. Time; 5 hr; 37 °C incubation
4. Controls; 23 nL; Tamoxifen 0.34 uM to 100 uM & Doxorubicin 0.02 nM to 100 uM
5. Time; 40 hr; 37 °C incubation
6. Reagent; 5 uL; CellTiter Glo reagent
7. Time; 20 min; Room Temperature
8. Detection; Luminescence; Viewlux plate reader
Keywords: cell viability, cytotoxicity, N2a cell line, luminescence, NTPHTS, NTPHTS_NCGC, NIEHS, EPA, DSSTox, MLSMR, MLSCN, NIH Roadmap, qHTS, NCGC

| Structure (SMILES) | activity change, negative = cytotoxicity |
| --- | --- |
| Cc1ccc([N+](=O)[O-])c(C)c1 | -14.6% (inactive) |
| CCCCCCCCCCCC(=O)O | -16.1% (inactive) and -7.4% (inactive) |
| COc1ccc(/C=C/c2cc(OC)cc(=O)o2)cc1 | -11.5% (inactive) |
| COC(=O)c1ccc(C)cc1 | -14.4% (inactive) |
| O=C(O)CC(C(=O)O)C(CC(=O)O)C(=O)O (stereo not given) | -8.87% (inactive) |
| Cc1ccc([N+](=O)[O-])cc1N | -2.12% (inactive) |
| Cc1c(N=C=O)cccc1N=C=O | -2.52% (inactive) |
| c1ccc2c(c1)c1cccc3ccc4cccc2c4c31 | 3.28% (inactive) |
| COC(=O)c1ccc(C=O)cc1 | -4.37% (inactive) |
| O[C@@H]([C@H](O)[C@@H](O)CBr)[C@@H](O)CBr | 11.7% (inactive) |
| CCCCOCCO | 6.13% (inactive) and -1.59% (inactive) |
| COc1ccc2nc(N)sc2c1 | -0.684% (inactive) |
| CC1=C2[C@H](/C=C(\C)C(=O)O)CC[C@@H](C)[C@H]2CC1 | 10.9% (inactive) |
| CCC(C)c1ccccc1O (stereo not given) | 0.301% (inactive) and 2.4% (inactive) |
| O=C(/C=C/c1ccc(O)c(O)c1)O[C@@H](C(=O)O)[C@@H](OC(=O)/C=C/c1ccc(O)c(O)c1)C(=O)O | -0.47% (inactive) |
| C=Cc1ccccc1Cl | 1.46% (inactive) |
| COc1c2ccoc2cc2oc(=O)ccc12 | 0.867% (inactive) |
| O=C1CCc2ccccc2O1 | 7.64% (inactive) |
| CCCN(CCC)C(=O)SCC | -0.642% (inactive) |
| COc1cc(/C=C/c2ccccc2)oc(=O)c1 | 1.71% (inactive) |

| Structure (SMILES) | activity change, negative = cytotoxicity |
| --- | --- |
| C/C=C\c1ccc(OC)cc1 | -0.381% (inactive) |
| C=CCc1ccc(OC)c(OC)c1 | -13.8% (inactive) |
| Cc1cccc([N+](=O)[O-])c1C | -2.02% (inactive) |
| Cc1ccc(N)c([N+](=O)[O-])c1 | 2.46% (inactive) |
| CCCCCCCCCCCCCCC1CO1 (stereo not given) | 8.54% (inactive) |
| Clc1cc(Cl)c(Cl)c(Cl)c1Cl | -10.3% (inactive) |
| O=C(O)c1ccccc1 | 6.89% (inactive) |
| CCCCCCCCO | -10.6% (inactive) |
| C=C(C)C1CC=C(C)C(O)C1 (stereo not given) | -0.158% (inactive) |
| CCO[Si](CCCN)(OCC)OCC | -19% (inactive) |
| COCC(=O)O | 3.33% (inactive) |
| C=CC(=C)CCC=C(C)C | 5.78% (inactive) |
| CCCCCCCCCCCCCC(=O)O | -4.4% (inactive) |
| c1ccc2scnc2c1 | -2.55% (inactive) |
| COC(=O)CCCCC(=O)OC | 4.03% (inactive) |
| CC(C)=CCCC(C)CCO (stereo not given) | -9.36% (inactive) |
| O=NO | -19.4% (inactive) and -4.96% (inactive) |
| c1ccc2c(c1)[nH]c1ccccc12 | -16.4% (inactive) |
| C[C@H](CCC(=O)O)[C@H]1CC[C@H]2[C@@H]3CC[C@@H]4C[C@H](O)CC[C@]4(C)[C@H]3CC[C@]12C | 2.31% (inactive) |
| O=[N+]([O-])c1cccc(Cl)c1Cl | -3.99% (inactive) |
